PubChem BioAssay (Tox21)
Records with an inconclusive call do not appear. Activity calls are given as the source filed them. The call rests on the fitted dose curve; in most records, active means well fitted curve in the direction sought with a large enough effect in the repeat runs; inconclusive means weak or mixed curves; inactive means no such curve, though single readings can be large; an effect the other way counts as inactive or inconclusive.

Columns and labels:
[1] = Caspase-3/7 induction in CHO-K1 cells by small molecules, qHTS assay (AID 1346980); further: nearly all actives have a fitted effect of over 15% in size
How it was run: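 Wild-type CHO-K1 cells exposed to compounds for 17hr at 37 C, 5% CO2. Caspase-3/7 activity then measured by Caspase-Glo 3/7 luminescence after 30min at room temperature.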

[2] = Caspase-3/7 induction in HepG2 cells by small molecules, qHTS cell viability counter screen (AID 1346981); further: series mostly up to about 92 µM; nearly all actives have a fitted effect of over 30% in size
How it was run: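 CellTiter-Fluor fluorescence measured viability in the same wells used for Caspase-Glo 3/7. HepG2 (wild type) at 2,000 cells/well were pre-incubated 5 hr, dosed, and given reagent at 16 hr, with 1 hr further at 37C.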

[3] = biological target: Nuclear receptor subfamily 1 group I member 2 (Homo sapiens) (UniProt O75469); experiment: Human pregnane X receptor (PXR) small molecule agonists, qHTS assay (AID 1346982); further: nearly all actives have a fitted effect of over 35% in size; further: potency means the concentration at half of the fitted maximal effect
Chain of Nuclear receptor subfamily 1 group I member 2 (Homo sapiens) (O75469 whole entry, looked up): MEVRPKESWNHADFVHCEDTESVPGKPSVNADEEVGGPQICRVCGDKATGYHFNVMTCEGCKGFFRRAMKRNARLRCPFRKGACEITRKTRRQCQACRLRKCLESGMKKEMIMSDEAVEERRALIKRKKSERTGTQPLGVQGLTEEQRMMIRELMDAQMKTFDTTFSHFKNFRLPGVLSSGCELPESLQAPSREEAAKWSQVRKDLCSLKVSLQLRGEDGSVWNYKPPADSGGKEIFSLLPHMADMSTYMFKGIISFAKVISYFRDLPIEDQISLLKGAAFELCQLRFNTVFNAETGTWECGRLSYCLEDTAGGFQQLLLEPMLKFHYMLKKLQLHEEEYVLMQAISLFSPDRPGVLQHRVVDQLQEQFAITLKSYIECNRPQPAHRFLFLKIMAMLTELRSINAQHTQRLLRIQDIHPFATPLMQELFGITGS
How it was run: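 Agonist mode: luminescence from ONE-Glo after 24 h compound exposure at 37C in HepG2 cells carrying hPXR-responsive CYP3A4 luciferase, plated in charcoal-stripped serum medium 5 h beforehand.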

[4] = biological target: Cytochrome P450 2D6 (Homo sapiens) (UniProt P10635); experiment: Cytochrome P450 Family 2 Subfamily D Member 6 (CYP2D6) small molecule antagonists: luciferase reporter qHTS assay (AID 1671196); further: nearly all actives have a fitted effect of over 50% in size; further: potency means the concentration at half of the fitted maximal effect; on activity change, negative = inhibition: series mostly up to about 120 µM
Chain of Cytochrome P450 2D6 (Homo sapiens) (P10635 whole entry, looked up): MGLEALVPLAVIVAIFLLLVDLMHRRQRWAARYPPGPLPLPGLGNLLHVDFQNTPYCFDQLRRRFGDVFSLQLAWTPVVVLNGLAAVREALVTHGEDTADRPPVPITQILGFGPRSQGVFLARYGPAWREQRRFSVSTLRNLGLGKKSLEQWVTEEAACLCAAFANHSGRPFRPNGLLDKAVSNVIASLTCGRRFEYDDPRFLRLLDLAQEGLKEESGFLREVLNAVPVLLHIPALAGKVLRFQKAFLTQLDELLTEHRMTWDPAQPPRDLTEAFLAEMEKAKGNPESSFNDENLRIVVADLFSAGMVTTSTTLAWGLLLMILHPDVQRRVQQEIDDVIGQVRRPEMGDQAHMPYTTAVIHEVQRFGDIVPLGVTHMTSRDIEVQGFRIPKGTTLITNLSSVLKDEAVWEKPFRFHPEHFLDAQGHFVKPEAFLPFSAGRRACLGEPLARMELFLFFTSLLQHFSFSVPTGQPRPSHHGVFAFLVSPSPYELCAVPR
How it was run: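 CYP2D6 activity was followed as luminescence from its luciferin product after a 1 h NADPH-driven reaction at room temperature. Enzyme-substrate mix and compound were pre-incubated for 10 min, and the signal was read 20 min after adding detection reagent.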

[5] = biological target: Cytochrome P450 2C19 (Homo sapiens) (UniProt P33261); experiment: Cytochrome P450 Family 2 Subfamily C Member 19 (CYP2C19) small molecule antagonists: luciferase reporter qHTS assay (AID 1671197); further: nearly all actives have a fitted effect of over 65% in size; further: potency means the concentration at half of the fitted maximal effect; on activity change, negative = inhibition: series mostly up to about 120 µM
Chain of Cytochrome P450 2C19 (Homo sapiens) (P33261 whole entry, looked up): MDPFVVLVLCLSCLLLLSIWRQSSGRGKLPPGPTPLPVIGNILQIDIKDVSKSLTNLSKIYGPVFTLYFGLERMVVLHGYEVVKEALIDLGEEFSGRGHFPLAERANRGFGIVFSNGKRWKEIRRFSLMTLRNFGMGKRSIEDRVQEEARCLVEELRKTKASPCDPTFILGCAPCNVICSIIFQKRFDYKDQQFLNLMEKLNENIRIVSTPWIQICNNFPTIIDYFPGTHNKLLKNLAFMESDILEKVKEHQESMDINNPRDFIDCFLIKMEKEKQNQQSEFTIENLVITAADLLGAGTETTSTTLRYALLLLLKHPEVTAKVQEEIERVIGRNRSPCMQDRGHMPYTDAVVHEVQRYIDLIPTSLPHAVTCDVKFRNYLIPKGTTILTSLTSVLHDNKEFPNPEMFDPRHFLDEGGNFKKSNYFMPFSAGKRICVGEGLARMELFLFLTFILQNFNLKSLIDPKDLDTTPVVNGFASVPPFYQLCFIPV
How it was run: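 Luminescent readout of CYP2C19 activity: luciferin product detected 20 min after adding detection reagent. Before that, compound and enzyme-substrate mix preincubated 10 min at room temperature; NADPH-regenerating system started a 1 h, 37C reaction. Ketoconazole as positive control.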

[6] = biological target: Cytochrome P450 2C9 (Homo sapiens) (UniProt P11712); experiment: Cytochrome P450 Family 2 Subfamily C Member 9 (CYP2C9) small molecule antagonists: luciferase reporter qHTS assay (AID 1671198); further: nearly all actives have a fitted effect of over 50% in size; further: potency means the concentration at half of the fitted maximal effect; on activity change, negative = inhibition: series mostly up to about 120 µM
Chain of Cytochrome P450 2C9 (Homo sapiens) (P11712 whole entry, looked up): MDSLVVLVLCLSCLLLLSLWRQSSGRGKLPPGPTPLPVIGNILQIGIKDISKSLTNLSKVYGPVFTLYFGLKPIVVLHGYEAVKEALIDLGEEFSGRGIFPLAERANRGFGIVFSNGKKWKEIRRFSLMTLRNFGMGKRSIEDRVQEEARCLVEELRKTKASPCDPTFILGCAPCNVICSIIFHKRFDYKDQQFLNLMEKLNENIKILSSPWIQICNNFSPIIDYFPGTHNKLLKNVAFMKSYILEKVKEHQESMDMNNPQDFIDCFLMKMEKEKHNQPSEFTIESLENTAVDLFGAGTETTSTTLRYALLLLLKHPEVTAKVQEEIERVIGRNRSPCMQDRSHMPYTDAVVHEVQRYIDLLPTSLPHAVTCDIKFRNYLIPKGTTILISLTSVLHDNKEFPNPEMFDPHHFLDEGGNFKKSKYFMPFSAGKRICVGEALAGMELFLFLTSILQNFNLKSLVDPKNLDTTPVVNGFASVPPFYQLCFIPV
How it was run: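 P450-Glo proluciferin substrate with CYP2C9 enzyme; 10 min RT preincubation, then NADPH regeneration 1 h at 37C; luciferin detection reagent 20 min RT, luminescence in relative luminescence units.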

[7] = biological target: Cytochrome P450 1A2 (Homo sapiens) (UniProt P05177); experiment: Cytochrome P450 Family 1 Subfamily A Member 2 (CYP1A2) small molecule antagonists: luciferase reporter qHTS assay (AID 1671199); further: nearly all actives have a fitted effect of over 50% in size; further: potency means the concentration at half of the fitted maximal effect; on activity change, negative = inhibition: series mostly up to about 120 µM
Chain of Cytochrome P450 1A2 (Homo sapiens) (P05177 whole entry, looked up): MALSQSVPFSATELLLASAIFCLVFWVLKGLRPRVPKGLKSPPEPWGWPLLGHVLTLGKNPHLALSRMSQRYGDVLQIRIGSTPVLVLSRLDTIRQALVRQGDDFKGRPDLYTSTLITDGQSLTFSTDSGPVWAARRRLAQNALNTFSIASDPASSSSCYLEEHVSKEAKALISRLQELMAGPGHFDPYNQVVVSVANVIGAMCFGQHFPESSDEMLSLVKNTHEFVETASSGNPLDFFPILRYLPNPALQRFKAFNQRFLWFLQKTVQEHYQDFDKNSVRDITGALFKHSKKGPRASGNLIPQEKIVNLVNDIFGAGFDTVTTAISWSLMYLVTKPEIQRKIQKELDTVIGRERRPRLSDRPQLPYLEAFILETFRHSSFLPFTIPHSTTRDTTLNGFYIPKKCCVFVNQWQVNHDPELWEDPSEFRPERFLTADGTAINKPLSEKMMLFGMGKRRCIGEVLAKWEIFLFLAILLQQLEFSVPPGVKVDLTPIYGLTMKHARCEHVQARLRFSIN
How it was run: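 Luminescence from luciferin formed by CYP1A2 from a proluciferin substrate, read 20 min after detection reagent. Compound was pre-incubated 10 min with enzyme-substrate, and reaction started with NADPH regeneration solution for 1 h at room temperature; furafylline control.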

[8] = biological target: Voltage-gated inwardly rectifying potassium channel KCNH2 (Homo sapiens) (UniProt Q12809); experiment: Human Ether-a-go-go-Related Gene (hERG) channel small molecule antagonists: fluorescence cell-based qHTS assay (AID 1671200); further: nearly all actives have a fitted effect of over 50% in size; further: potency means the concentration at half of the fitted maximal effect;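 on activity change, negative = inhibition: hERG-expressing U2OS cells given a thallium stimulus after FluxOR II dye loading; series mostly up to about 77 µM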
Chain of Voltage-gated inwardly rectifying potassium channel KCNH2 (Homo sapiens) (Q12809 whole entry, looked up): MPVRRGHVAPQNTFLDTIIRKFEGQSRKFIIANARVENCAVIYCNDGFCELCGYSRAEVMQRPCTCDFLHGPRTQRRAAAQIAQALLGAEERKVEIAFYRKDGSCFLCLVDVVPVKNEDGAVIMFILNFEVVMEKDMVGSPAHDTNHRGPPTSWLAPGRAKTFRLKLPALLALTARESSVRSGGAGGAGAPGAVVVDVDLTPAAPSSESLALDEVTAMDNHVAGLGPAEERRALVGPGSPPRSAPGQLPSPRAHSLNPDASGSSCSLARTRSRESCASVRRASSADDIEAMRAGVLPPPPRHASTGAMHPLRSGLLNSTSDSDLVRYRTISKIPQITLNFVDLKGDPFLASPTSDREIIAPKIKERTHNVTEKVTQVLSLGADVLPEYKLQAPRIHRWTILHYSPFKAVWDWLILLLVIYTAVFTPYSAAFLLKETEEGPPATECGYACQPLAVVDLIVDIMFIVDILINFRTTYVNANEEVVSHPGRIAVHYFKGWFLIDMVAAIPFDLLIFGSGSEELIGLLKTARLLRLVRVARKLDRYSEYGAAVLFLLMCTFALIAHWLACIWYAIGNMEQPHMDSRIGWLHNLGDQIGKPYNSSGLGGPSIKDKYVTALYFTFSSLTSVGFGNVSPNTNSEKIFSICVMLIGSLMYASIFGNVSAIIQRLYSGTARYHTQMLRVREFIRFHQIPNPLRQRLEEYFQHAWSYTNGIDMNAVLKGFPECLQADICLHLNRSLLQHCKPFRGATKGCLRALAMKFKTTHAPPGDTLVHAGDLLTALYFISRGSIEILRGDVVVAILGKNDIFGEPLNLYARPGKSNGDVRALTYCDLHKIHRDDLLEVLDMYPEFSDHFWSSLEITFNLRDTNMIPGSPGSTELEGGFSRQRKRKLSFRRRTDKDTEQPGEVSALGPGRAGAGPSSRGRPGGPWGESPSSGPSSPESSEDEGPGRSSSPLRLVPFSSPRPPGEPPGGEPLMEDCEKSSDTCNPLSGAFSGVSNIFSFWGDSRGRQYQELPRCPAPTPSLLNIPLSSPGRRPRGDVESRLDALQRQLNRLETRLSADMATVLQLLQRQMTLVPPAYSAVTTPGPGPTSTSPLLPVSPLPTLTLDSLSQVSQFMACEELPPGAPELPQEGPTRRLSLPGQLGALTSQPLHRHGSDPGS
How it was run: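 Cell line hERG-U2OS; dye FluxOR II, 1 h RT dark; Tl+ stimulus; ex 480/em 540 nm, read each second for 2 min.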

[9] = biological target: Cytochrome P450 3A4 (Homo sapiens) (UniProt P08684); experiment: Cytochrome P450 Family 3 Subfamily A Member 4 (CYP3A4) small molecule antagonists: luciferase reporter qHTS assay (AID 1671201); further: nearly all actives have a fitted effect of over 50% in size; further: potency means the concentration at half of the fitted maximal effect; on activity change, negative = inhibition: series mostly up to about 120 µM
Chain of Cytochrome P450 3A4 (Homo sapiens) (P08684 whole entry, looked up): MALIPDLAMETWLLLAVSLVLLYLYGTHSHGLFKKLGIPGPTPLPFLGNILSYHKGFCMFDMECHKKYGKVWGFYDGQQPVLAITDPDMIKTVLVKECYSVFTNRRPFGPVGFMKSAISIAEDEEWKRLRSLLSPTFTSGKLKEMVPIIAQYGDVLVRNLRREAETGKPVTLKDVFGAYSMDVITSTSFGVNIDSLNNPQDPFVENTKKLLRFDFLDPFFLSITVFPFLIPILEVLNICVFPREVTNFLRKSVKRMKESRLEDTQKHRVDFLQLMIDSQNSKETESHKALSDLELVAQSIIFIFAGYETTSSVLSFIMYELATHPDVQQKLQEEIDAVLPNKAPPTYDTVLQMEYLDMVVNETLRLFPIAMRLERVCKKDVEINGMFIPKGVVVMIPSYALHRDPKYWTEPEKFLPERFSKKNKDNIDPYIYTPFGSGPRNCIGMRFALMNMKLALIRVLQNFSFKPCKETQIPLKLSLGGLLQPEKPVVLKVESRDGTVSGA
How it was run: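 Room-temperature assay throughout: 10 min compound–enzyme/substrate preincubation, 1 h reaction after NADPH regeneration solution, 20 min detection. Luciferin formed from proluciferin substrate is quantified by luminescence.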

[10] = biological target: Nuclear receptor subfamily 1 group I member 2 (Homo sapiens) (UniProt O75469); experiment: CYP3A4 induction through human pregnane X receptor (PXR) by small molecules, qHTS assay (AID 1346984); further: nearly all actives have a fitted effect of over 40% in size
How it was run: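 Read-out is luminescence after One-Glo addition, following a 3 hr, 37C incubation with Luciferin-IPA CYP3A4 substrate (3uM final). Before that, compounds were on DPX-2 cells (HepG2 co-transfected with PXR element plus CYP3A4-promoter luciferase) for 24 hr at 37C.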

[11] = biological target: Nuclear receptor subfamily 1 group I member 2 (Homo sapiens) (UniProt O75469); experiment: Human pregnane X receptor (PXR) activation by small molecules, qHTS assay (AID 1346985); further: nearly all actives have a fitted effect of over 40% in size; further: potency means the concentration at half of the fitted maximal effect
How it was run: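 DPX-2 cells (HepG2 co-transfected with a PXR response element and a CYP3A4-promoter luciferase construct) were seeded at 2,000 per well, rested 5 hr at 37C, then exposed to DMSO-dissolved compounds for 24 hr. Activation was read as luciferase luminescence.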
On the % scale 0 is the no-effect control and ±100 the full control effect.

CCCCC(CC)COCCCN (stereo unspecified)
inactive: Potency [1] | Potency [2]
active: Potency [3] 60.4 µM | Potency [4] 12.5 µM | Potency [5] 5.58 µM | Potency [6] 35.2 µM | Potency [7] 11.1 µM | Potency [8] 38.5 µM | Potency [9] 9.92 µM

CCCCCC/C=C/C=O
active: Potency [5] 71 µM | Potency [6] 63.3 µM
inactive: Potency [1] | Potency [2] | Potency [3] | Potency [4] | Potency [7] | Potency [8] | Potency [9]

N#Cc1cc2ccccc2c2ccccc12
inactive: Potency [1] | Potency [2] | Potency [4] | Potency [8]
active: Potency [3] 61.4 µM | Potency [5] 35.8 µM | Potency [6] 35.8 µM | Potency [7] 0.0636 µM

COc1ccc2[nH]c(S(=O)Cc3ncc(C)c(OC)c3C)nc2n1 (stereo unspecified)
active: Potency [3] 18.8 µM | Potency [11] 25.1 µM | Potency [5] 34.7 µM | Potency [6] 17.4 µM | Potency [7] 24.5 µM
inactive: Potency [1] | Potency [2] | Potency [10] | Potency [8]

CN1CCC(=C2c3ccccc3C=Cc3ccccc32)CC1
inactive: Potency [1] | Potency [2] | Potency [3] | Potency [6] | Potency [7] | Potency [9]
active: Potency [4] 2.45 µM | Potency [5] 24.5 µM

S=C(S)NCCNC(=S)S
active: Potency [5] 31.2 µM | Potency [6] 35 µM
inactive: Potency [1] | Potency [2] | Potency [3] | Potency [4] | Potency [7] | Potency [8] | Potency [9]

COC(=O)CSc1cc(N=c2sc(=O)n3n2CCCC3)c(F)cc1Cl
inactive: Potency [1] | Potency [2] | Potency [3]
active: Potency [4] 63.3 µM | Potency [5] 31.7 µM | Potency [6] 8.94 µM | Potency [7] 3.17 µM

O=C(O)C(c1ccc(Cl)cc1)c1ccc(Cl)cc1
active: Potency [5] 28.3 µM | Potency [6] 15.9 µM
inactive: Potency [1] | Potency [2] | Potency [3] | Potency [4] | Potency [7] | Potency [8]

NCc1ccccc1
active: Potency [4] 31.7 µM | Potency [7] 31.7 µM
inactive: Potency [1] | Potency [2] | Potency [3] | Potency [5] | Potency [6] | Potency [8] | Potency [9]

Cc1occc1S
active: Potency [3] 61.1 µM | Potency [5] 56.4 µM | Potency [6] 35.6 µM | Potency [9] 28.3 µM
inactive: Potency [1] | Potency [2] | Potency [4] | Potency [7] | Potency [8]

COCCO
inactive: Potency [1] | Potency [2] | Potency [3] | Potency [4] | Potency [5] | Potency [6] | Potency [7] | Potency [8] | Potency [9]

Cc1ccc(C)o1
inactive: Potency [1] | Potency [2] | Potency [3] | Potency [4] | Potency [5] | Potency [6] | Potency [7] | Potency [8] | Potency [9]

CC(=O)c1c(C)c([N+](=O)[O-])c(C(C)(C)C)c([N+](=O)[O-])c1C
inactive: Potency [1] | Potency [2] | Potency [4] | Potency [6] | Potency [8]
active: Potency [3] 48.6 µM | Potency [5] 31.7 µM | Potency [7] 11.2 µM

COC(=O)C(C)=O
active: Potency [5] 71.3 µM | Potency [7] 31.9 µM
inactive: Potency [1] | Potency [2] | Potency [3] | Potency [4] | Potency [6] | Potency [8] | Potency [9]

CCCCCC(CO)CCC (stereo unspecified)
inactive: Potency [1] | Potency [2] | Potency [3] | Potency [4] | Potency [5] | Potency [6] | Potency [7] | Potency [8] | Potency [9]

CCCC(=O)OCC
active: Potency [6] 12.6 µM
inactive: Potency [1] | Potency [2] | Potency [3] | Potency [4] | Potency [5] | Potency [7] | Potency [8] | Potency [9]

COc1cc(C(C)(C)C)c(O)c(C(C)(C)C)c1
active: Potency [5] 35.6 µM | Potency [6] 22.4 µM | Potency [7] 39.9 µM | Potency [9] 35.6 µM
inactive: Potency [1] | Potency [2] | Potency [3] | Potency [4]

Cc1ccc(C(N)=O)cc1N
active: Potency [5] 44.8 µM | Potency [7] 35.6 µM
inactive: Potency [1] | Potency [2] | Potency [3] | Potency [4] | Potency [6] | Potency [8] | Potency [9]

CCCCCCCCCCCCCCCCCBr
inactive: caspase-3/7 activation [1] -0.258% [at 19 µM] | activity change, negative = cytotoxicity [2] 2.8% [at 19 µM] | activation [3] 1.46% [at 19 µM] | activity change, negative = inhibition [4] -1.15% [at 23.6 µM] | activity change, negative = inhibition [5] 4.88% [at 23.6 µM] | activity change, negative = inhibition [6] 0.482% [at 23.6 µM] | activity change, negative = inhibition [7] -12.4% [at 23.6 µM] | activity change, negative = inhibition [8] 7.46% [at 15.8 µM] | activity change, negative = inhibition [9] 1.19% [at 23.6 µM]

C=C(C)C(=O)OCCOc1ccccc1
inactive: Potency [1] | Potency [2] | Potency [3] | Potency [4] | Potency [8] | Potency [9]
active: Potency [5] 31.7 µM | Potency [6] 35.6 µM | Potency [7] 25.2 µM

C[C@@H](C1=C(CCN(C)C)Cc2ccccc21)c1ccccn1
inactive: Potency [1] | Potency [2] | Potency [3] | Potency [5] | Potency [6] | Potency [7] | Potency [9]
active: Potency [4] 11 µM | Potency [8] 19 µM

C=C(C)C(=O)OC(C)C
inactive: Potency [1] | Potency [2] | Potency [3] | Potency [4] | Potency [5] | Potency [6] | Potency [7] | Potency [8] | Potency [9]

c1ccc(OCc2ccc(CCCN3CCOCC3)cc2)cc1
active: Potency [3] 2.37 µM | Potency [4] 15.5 µM | Potency [5] 38.9 µM | Potency [6] 38.9 µM | Potency [8] 12 µM
inactive: Potency [1] | Potency [2] | Potency [10] | Potency [11] | Potency [7]
